Assay results published in PubChem BioAssay.
Unmarked numbers belong to inactive results. For part of these data: Entries with a potency or affinity are not part of this list. Calls of active or inactive are those of the source. Unless noted, the rule behind the calls is not given here.

What was measured:
[1] = antimalarial activity against Dd2 strain (AID 2302;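 active = growth inhibition above 50% at the single 2 µM test dose, taken to imply half-maximal potency below 2 µM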;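 note: 0% = DMSO untreated growth and 100% = chloroquine plus artemisinin killed control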); conditions: P. falciparum Dd2 in RBCs, LDH growth readout, 72 h; at 2 µM; stronger effect = higher value
[2] = human hepatoma cell viability loss – ATP luminescence, cytotoxicity control for P. falciparum antimalarial project, primary screen (AID 2303;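 active = inhibition above 50%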;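 note: 0% = DMSO wells and 100% = digitonin-killed cells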); conditions: HepG2 viability, 24-48 h, at 10 µM, stronger effect = higher value
[3] = molecular target: L-lactate dehydrogenase (Plasmodium falciparum (isolate CDC / Honduras)) (UniProt Q27743); assay: PfLDH activity inhibition – cell lysate, 3D7 strain, counter-screen for P. falciparum growth inhibition project (AID 2304);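 note: 0% = vehicle and 100% = reference inhibitor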; conditions: P. falciparum 3D7 crude extract, LDH APAD/NBT absorbance; at 2 µM; stronger effect = higher value
[4] = inhibition of 3D7 malaria parasite growth – strain 3D7 (AID 2306);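 note: 0% = DMSO wells and 100% = chloroquine plus artemisinin control wells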; conditions: P. falciparum 3D7 erythrocytic growth, LDH absorbance, 72 h; at 2 µM; stronger effect = higher value
[5] = molecular target: Calcium-dependent protein kinase 1 (Plasmodium falciparum (isolate 3D7)) (UniProt P62344); assay: PfCDPK1 kinase inhibitors, biochemical, TCAMS library (AID 1159585; cut-off not given, nearly all actives have IC50 up to about 0.98 µM;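 note: inhibitors leave more ATP so luminescence rises with inhibition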); conditions: recombinant PfCDPK1, Kinase-Glo ATP depletion luminescence
[6] = molecular target: Plasmodium falciparum protein kinase 6 (PK6, PF3D7_1337100) (UniProt Q8IDW1); assay: PfPK6 kinase inhibitors, biochemical, TCAMS library (AID 1159586); conditions: recombinant PfPK6, Kinase-Glo ATP depletion luminescence
[7] = molecular target: Protein kinase 7 (PK7), Plasmodium falciparum 3D7 (PF3D7_0213400) (UniProt Q7YTF7); assay: inhibition of Plasmodium PK7 catalytic activity – biochemical, TCAMS antimalarial set, Kinase-Glo luminescence (AID 1159587); conditions: recombinant PfPK7, Kinase-Glo ATP depletion luminescence
[8] = molecular target: Calcium-dependent protein kinase 4 (Plasmodium falciparum (isolate 3D7)) (UniProt Q8IBS5); assay: PfCDPK4 kinase inhibitors, biochemical, TCAMS library (AID 1159588; cut-off not given, nearly all actives have IC50 up to about 0.91 µM); conditions: recombinant PfCDPK4, Kinase-Glo ATP depletion luminescence
Sequence of Calcium-dependent protein kinase 4 (Plasmodium falciparum (isolate 3D7)) (Q8IBS5 whole entry, looked up): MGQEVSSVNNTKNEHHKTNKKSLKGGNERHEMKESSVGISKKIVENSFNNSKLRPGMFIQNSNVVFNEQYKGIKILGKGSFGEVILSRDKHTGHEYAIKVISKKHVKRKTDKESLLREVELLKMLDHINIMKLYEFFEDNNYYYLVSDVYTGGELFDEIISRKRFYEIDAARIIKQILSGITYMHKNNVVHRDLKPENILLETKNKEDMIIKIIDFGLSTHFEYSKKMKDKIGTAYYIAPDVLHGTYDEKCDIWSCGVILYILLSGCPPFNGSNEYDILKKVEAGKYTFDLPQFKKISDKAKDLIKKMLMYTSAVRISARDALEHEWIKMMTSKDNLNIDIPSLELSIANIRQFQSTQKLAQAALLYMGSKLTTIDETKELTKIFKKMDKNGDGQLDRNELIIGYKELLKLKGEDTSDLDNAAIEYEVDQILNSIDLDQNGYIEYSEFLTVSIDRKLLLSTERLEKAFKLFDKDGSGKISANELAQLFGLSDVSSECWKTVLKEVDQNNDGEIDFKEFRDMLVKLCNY

Sequence of Plasmodium falciparum protein kinase 6 (PK6, PF3D7_1337100) (Q8IDW1 1-305): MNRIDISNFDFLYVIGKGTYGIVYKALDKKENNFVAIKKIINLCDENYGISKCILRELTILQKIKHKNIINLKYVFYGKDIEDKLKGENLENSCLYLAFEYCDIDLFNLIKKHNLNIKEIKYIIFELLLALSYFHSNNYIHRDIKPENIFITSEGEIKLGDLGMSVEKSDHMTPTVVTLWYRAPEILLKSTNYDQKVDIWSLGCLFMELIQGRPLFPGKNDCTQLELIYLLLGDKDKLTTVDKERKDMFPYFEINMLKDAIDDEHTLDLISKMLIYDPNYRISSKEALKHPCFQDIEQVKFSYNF
Sequence of Protein kinase 7 (PK7), Plasmodium falciparum 3D7 (PF3D7_0213400) (Q7YTF7 1-343): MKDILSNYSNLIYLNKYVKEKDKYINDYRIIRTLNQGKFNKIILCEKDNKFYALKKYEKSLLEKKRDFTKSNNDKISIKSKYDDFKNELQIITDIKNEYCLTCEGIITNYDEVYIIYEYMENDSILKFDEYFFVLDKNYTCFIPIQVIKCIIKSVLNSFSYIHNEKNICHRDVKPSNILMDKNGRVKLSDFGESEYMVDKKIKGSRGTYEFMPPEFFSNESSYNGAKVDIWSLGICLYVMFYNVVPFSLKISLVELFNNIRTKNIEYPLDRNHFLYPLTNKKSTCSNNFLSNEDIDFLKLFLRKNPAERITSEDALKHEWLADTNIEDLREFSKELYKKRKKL
Sequence of L-lactate dehydrogenase (Plasmodium falciparum (isolate CDC / Honduras)) (Q27743 whole entry, looked up): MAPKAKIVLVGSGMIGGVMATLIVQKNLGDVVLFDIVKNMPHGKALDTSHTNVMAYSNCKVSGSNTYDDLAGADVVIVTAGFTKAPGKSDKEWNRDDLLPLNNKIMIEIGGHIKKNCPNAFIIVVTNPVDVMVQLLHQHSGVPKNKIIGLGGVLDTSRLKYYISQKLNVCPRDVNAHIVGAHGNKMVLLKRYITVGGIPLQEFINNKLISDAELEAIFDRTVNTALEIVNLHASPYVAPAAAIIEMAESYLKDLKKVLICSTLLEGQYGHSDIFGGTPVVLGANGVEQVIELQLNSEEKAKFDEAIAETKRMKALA
Sequence of Calcium-dependent protein kinase 1 (Plasmodium falciparum (isolate 3D7)) (P62344 whole entry, looked up): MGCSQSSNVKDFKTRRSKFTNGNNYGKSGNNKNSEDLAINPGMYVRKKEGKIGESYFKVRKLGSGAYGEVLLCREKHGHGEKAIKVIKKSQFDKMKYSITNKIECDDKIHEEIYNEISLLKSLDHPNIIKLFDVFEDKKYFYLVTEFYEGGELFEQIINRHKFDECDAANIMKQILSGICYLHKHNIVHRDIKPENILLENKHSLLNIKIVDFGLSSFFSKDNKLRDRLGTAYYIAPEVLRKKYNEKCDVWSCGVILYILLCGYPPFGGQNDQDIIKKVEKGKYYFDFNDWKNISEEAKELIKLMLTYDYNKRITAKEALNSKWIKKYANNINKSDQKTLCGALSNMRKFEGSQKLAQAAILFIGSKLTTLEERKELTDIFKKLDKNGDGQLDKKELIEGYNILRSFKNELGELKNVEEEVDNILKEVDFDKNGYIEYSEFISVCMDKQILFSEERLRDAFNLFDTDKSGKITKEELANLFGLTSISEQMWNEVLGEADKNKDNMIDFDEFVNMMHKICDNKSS

Compound	growth inhibition [1]	inhibition [2]	inhibition [3]	growth inhibition [4]	outcome [5]	outcome [6]	outcome [7]	outcome [8]
O=C(Cc1ccc(NC(=O)c2ccc(O)c(-c3cccc([N+](=O)[O-])c3)c2)cc1)NCCN1CCCCC1	3%	4%	4%	89% (active)	inactive	inactive	inactive	inactive
Cc1cc2c3c(N)nc(N)nc3ccc2n1C(C)C	0%	70% (active)	2%	93% (active)	inactive	inactive	inactive	inactive
CCN(CC)CCNC(=O)c1ccc(NC(=O)c2ccc(-c3cc(NC(=O)CC4CCCC4)ccc3C)cc2)cc1	95% (active)	12%	-5%	99% (active)	inactive	inactive	inactive	inactive
CCNCc1cccc(-c2ccc3ccnc(N)c3c2)c1	98% (active)	17%	0%	100% (active)	inactive	inactive	inactive	inactive
Cc1ccc(-n2cc(CNCCc3ncc(C)[nH]3)c(-c3ccc(F)cc3)n2)cc1	12%	15%	-2%	86% (active)	inactive	inactive	inactive	inactive
O=C(NCCCCN1CCN(CC=Cc2ccccc2)CC1)c1ccc(NC(=O)c2cc(Cl)cc(Cl)c2)cc1	63% (active)	26%	4%	100% (active)	inactive	inactive	inactive	inactive
CNC(=O)CNC(=O)COc1cccc2ccccc12	-6%	3%	-8%	98% (active)	inactive	inactive	inactive	inactive
Cc1cccc2[nH]c(-c3ccc(-c4ccc(CNCCCNS(C)(=O)=O)cc4)s3)nc12	4%	13%	3%	99% (active)	inactive	inactive	inactive	inactive
COc1ccccc1CCCON1C(N)=NC(N)=NC1(C)C	92% (active)	68% (active)	-1%	95% (active)	inactive	inactive	inactive	inactive
COc1ccc(-c2ccc(NC(=O)c3ccc(Cl)cc3)cc2)cc1CN1CCC(O)CC1	15%	20%	5%	89% (active)	inactive	inactive	inactive	inactive
CCOC(=O)/C(=N\OC(C)(C)C(=O)NCc1ccc(O)c(O)c1)c1csc(NC(c2ccccc2)(c2ccccc2)c2ccccc2)n1	99% (active)	13%	-3%	100% (active)	inactive	inactive	inactive	inactive
Cc1cnc(Nc2cccnc2)nc1Nc1ccccc1C(=O)NC(C)C	26%	9%	0%	85% (active)	inactive	inactive	inactive	inactive
COc1cc(Cc2cnc(N)nc2N)cc(OC(C)C)c1OC	15%	10%	0%	91% (active)	inactive	inactive	inactive	inactive
OCC(CO)(CO)NCc1ccc2c3c(cccc13)-c1ccccc1-2	76% (active)	73% (active)	0%	87% (active)	inactive	inactive	inactive	inactive
COc1ccc(F)cc1-c1ccccc1CNC(=O)CN(C)S(=O)(=O)c1cc(C)cc(Cl)c1C	73% (active)	-3%	-2%	92% (active)	inactive	inactive	inactive	inactive
CSCCCN1CCC(O)(c2ccc3oc(C(=O)Nc4ccc5sc(C)nc5c4)cc3c2)CC1	69% (active)	10%	4%	101% (active)	inactive	inactive	inactive	inactive
Clc1cccc(C=NNc2nc(Nc3ccccc3)nc(Nc3ccccc3)n2)c1	15%	-5%	-4%	92% (active)	inactive	inactive	inactive	inactive
COc1ccc(OC)c2c1CCN(CCN1CCC(C(=O)Nc3ccc(C(=O)Nc4ccc(Cl)cc4)cc3)CC1)C2	100% (active)	25%	-2%	100% (active)	inactive	inactive	inactive	inactive
CCCOc1ccc(CCNCCCCNCCc2ccc(OCCC)c3ccccc23)c2ccccc12	52% (active)	100% (active)	7%	93% (active)	inactive	inactive	inactive	inactive
CC(C)NCc1cccc(-c2ccc(NS(=O)(=O)c3cccc4cccnc34)cc2)c1	10%	21%	5%	90% (active)	inactive	inactive	inactive	inactive
COc1ccc(CCN(Cc2cccs2)C(=O)c2cc3sccc3n2C)cc1OC	97% (active)	0%	1%	94% (active)	inactive	inactive	inactive	inactive

Compound	growth inhibition [1]	inhibition [2]	inhibition [3]	growth inhibition [4]	outcome [5]	outcome [6]	outcome [7]	outcome [8]
COc1cc(Cc2cnc(N)nc2N)cc(OCCCc2cc(OCc3ccccc3)no2)c1OC	4%	30%	2%	86% (active)	inactive	inactive	inactive	inactive
COc1ccc(Cl)cc1NC(=O)Nc1ccnc2ccccc12	44%	13%	-6%	101% (active)	inactive	inactive	inactive	inactive
CCC(C)(CC)C(=O)n1ncc2c3c(N)nc(N)nc3ccc21	6%	73% (active)	-4%	94% (active)	inactive	inactive	inactive	inactive
O=[N+]([O-])c1cccc(NC(=S)N2CCCN(Cc3ccc(Cl)cc3Cl)CC2)c1	50% (active)	3%	4%	94% (active)	inactive	inactive	inactive	inactive
CCCN(CCC)CCCCC(C)Nc1c2ccc(Cl)cc2nc2ccc(OC)cc12 (stereo unspecified)	100% (active)	42%	-2%	102% (active)	inactive	inactive	inactive	inactive
COc1ccccc1NC(=O)Nc1cccc(-c2cccc(-c3nc4c(C)cccc4[nH]3)c2)c1	90% (active)	11%	-1%	101% (active)	inactive	inactive	inactive	inactive
N#Cc1c(N)nc(SCC(=O)Nc2cc(C(F)(F)F)ccc2Cl)c(C#N)c1-c1cccs1	96% (active)	23%	-4%	90% (active)	inactive	inactive	inactive	inactive
COc1ccc2nccc(CCN3C[C@H](CNCc4ccc5c(n4)NC(=O)CS5)[C@H](O)C3)c2n1	26%	4%	-2%	86% (active)	inactive	inactive	inactive	inactive
CCOc1cc(C(=O)NCCN(CC)c2cccc(C)c2)ccc1-c1nc2ccc(Cl)cc2[nH]1	80% (active)	-1%	0%	102% (active)	inactive	inactive	inactive	inactive
Nc1ncnc2c1ncn2C(CO)Cc1ccc(O)cc1 (stereo unspecified)	0%	-5%	-2%	93% (active)	inactive	inactive	inactive	inactive
COc1nc(-n2ccc(=N)cc2)nc2ccccc12	45%	15%	1%	90% (active)	inactive	inactive	inactive	inactive
Cc1cc(-c2ccc(CNC3CCN(C)CC3)cc2)ccc1S(=O)(=O)NCc1ccccc1	97% (active)	52% (active)	5%	100% (active)	inactive	inactive	inactive	inactive
O=C(NCc1ccco1)c1ccc(CN2CCN(C(c3ccccc3)c3ccccc3)CC2)cc1	92% (active)	6%	-1%	96% (active)	inactive	inactive	inactive	inactive
COC(=O)c1ccc(NC(=O)Nc2ccc(Cn3ncc(N4CCCNCC4)c(Cl)c3=O)cc2)cc1	43%	-1%	-1%	83% (active)	inactive	inactive	inactive	inactive
COc1ccc(CC(=O)NC2CCN(c3ccnc4cc(Cl)ccc34)C2)cc1 (stereo unspecified)	88% (active)	-1%	-8%	101% (active)	inactive	inactive	inactive	inactive
O=C(Nc1ccc(C2=NC3CCCCC3N2)cc1)Nc1ccc(C2=NC3CCCCC3N2)cc1 (stereo unspecified)	76% (active)	7%	0%	88% (active)	inactive	inactive	inactive	inactive
CC(O)C1CCCCN1C(=O)c1cccc(-c2cccc(-c3nc4ccccc4[nH]3)c2)c1 (stereo unspecified)	76% (active)	20%	-4%	99% (active)	inactive	inactive	inactive	inactive
CNC(=O)c1cc(F)c(F)cc1Nc1nc(Nc2cccc(CS(C)(=O)=O)c2)ncc1Cl	90% (active)	52% (active)	3%	91% (active)	inactive	inactive	inactive	inactive
CC(=O)Nc1cccc(-c2cn(-c3ccc(OCc4cccc(F)c4)c(Cl)c3)c3ncncc23)c1	66% (active)	7%	-4%	100% (active)	inactive	inactive	inactive	inactive
O=S(=O)(c1cc2ccccc2s1)N(CCC(O)(C(F)(F)F)C(F)(F)F)Cc1cccc(O)c1	99% (active)	-1%	0%	100% (active)	inactive	inactive	inactive	inactive
COc1ccc(NCCCNc2ccnc3ccccc23)cc1	17%	34%	2%	88% (active)	inactive	inactive	inactive	inactive
